# Measurements taken from publication PMC7862700, “An all-to-all approach to the identification of sequence-specific readers for epigenetic DNA modifications on cytosine”.
# Experiments:
# Assay in all cases: DAPPL (digital affinity profiling via proximity ligation, sequencing); 10 mM Tris-HCl pH 7.5, 50 mM NaCl, 1 mM DTT, 4% glycerol, room temperature, 30 min; GST-TFs on glutathione beads, 16-mer random dsDNA library, 0.1% formaldehyde crosslink after washing; high values mean tight binding
# Conditions in all cases: protein: recombinant; tags: N-terminal GST; dsDNA, one strand shown
# ELK1 = target: T1, ELK1 (Homo sapiens, UniProt P19419 1-428)
# T1 sequence: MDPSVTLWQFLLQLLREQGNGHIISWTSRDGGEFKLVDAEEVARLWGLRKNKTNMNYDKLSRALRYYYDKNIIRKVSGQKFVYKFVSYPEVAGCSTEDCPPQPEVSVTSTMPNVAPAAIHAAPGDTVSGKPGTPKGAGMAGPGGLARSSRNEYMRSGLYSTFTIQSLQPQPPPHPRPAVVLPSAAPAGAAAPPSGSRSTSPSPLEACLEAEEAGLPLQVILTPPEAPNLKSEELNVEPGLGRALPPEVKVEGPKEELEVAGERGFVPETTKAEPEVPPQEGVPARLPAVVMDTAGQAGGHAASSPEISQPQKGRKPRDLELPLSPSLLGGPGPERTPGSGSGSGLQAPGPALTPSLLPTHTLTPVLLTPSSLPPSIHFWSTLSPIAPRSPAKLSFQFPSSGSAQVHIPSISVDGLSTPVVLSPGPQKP
# Summary of the method: (§1)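 A tag-only sample was pooled with DNA-barcoded human transcription factors that had been expressed in yeast as GST fusions and captured on glutathione beads. The pools were incubated for 30 min at room temperature with 200 nmole of a random double-stranded 16-mer DNA library in Tris/NaCl/DTT/glycerol buffer, then washed, crosslinked with 0.1% formaldehyde, proximity-ligated (BsaI/T4 ligase, 1 h, 37 °C), PCR-amplified and sequenced on an Illumina NextSeq500. Binding signal is each hexamer's read frequency for a factor divided by its frequency for the tag-only sample.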
# GABPA = target: T2, GABPA (Homo sapiens, UniProt Q06546 1-454)
# T2 sequence: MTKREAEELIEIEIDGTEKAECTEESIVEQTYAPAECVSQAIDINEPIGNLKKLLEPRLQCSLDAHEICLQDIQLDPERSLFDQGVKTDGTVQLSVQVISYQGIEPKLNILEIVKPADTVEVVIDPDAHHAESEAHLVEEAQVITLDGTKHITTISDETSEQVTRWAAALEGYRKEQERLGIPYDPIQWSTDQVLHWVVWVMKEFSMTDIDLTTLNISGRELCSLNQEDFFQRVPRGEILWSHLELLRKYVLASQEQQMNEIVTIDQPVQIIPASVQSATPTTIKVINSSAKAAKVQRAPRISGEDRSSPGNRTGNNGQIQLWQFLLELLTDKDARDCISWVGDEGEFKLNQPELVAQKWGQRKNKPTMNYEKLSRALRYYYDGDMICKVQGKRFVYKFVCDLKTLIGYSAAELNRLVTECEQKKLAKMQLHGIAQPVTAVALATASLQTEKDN
# Summary of the method: as §1
# ERG = target: T3, ERG (Homo sapiens, UniProt P11308 1-479)
# T3 sequence: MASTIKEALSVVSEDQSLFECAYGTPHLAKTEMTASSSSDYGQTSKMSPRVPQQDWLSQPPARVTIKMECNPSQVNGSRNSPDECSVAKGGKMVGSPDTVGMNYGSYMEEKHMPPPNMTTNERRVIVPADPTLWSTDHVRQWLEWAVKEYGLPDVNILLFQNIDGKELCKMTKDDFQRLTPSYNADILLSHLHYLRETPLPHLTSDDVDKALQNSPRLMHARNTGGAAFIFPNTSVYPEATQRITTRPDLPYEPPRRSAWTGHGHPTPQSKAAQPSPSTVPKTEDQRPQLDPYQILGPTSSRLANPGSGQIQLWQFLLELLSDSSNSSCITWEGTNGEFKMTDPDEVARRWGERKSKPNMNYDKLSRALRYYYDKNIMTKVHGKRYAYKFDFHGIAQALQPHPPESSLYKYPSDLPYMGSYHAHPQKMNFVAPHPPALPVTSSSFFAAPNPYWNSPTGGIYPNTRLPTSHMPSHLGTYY
# Summary of the method: as §1
# ELF1 = ELF1 (Homo sapiens, UniProt P32519 1-619)
# Summary of the method: as §1
# EHF = target: T4, EHF (Homo sapiens, UniProt Q9NZC4 1-300)
# T4 sequence: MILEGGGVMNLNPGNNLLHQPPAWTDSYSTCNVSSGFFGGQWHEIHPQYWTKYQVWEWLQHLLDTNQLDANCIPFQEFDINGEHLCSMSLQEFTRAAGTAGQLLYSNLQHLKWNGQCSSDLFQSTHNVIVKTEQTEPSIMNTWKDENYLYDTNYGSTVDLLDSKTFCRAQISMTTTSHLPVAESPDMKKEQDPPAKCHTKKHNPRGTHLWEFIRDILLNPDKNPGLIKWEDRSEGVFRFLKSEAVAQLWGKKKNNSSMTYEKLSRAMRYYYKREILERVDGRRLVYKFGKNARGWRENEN
# Summary of the method: as §1
# SPIB = SPIB (Homo sapiens, UniProt Q01892 1-262)
# Summary of the method: as §1
# FEV = target: T5, FEV (Homo sapiens, UniProt Q99581 1-238)
# T5 sequence: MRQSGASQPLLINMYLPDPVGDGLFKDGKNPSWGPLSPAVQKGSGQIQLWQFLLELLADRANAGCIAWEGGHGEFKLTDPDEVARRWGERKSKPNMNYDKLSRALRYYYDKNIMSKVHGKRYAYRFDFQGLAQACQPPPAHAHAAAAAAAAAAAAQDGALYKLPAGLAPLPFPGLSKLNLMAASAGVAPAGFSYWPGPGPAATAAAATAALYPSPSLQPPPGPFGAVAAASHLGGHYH
# Summary of the method: as §1
# ETV5 = ETV5 (Homo sapiens, UniProt P41161 1-510)
# Summary of the method: as §1
# ELF4 = ELF4 (Homo sapiens, UniProt Q99607 1-663)
# Summary of the method: as §1
# ELK4 = target: T6, ELK4 (Homo sapiens, UniProt P28324-2 1-405)
# T6 sequence: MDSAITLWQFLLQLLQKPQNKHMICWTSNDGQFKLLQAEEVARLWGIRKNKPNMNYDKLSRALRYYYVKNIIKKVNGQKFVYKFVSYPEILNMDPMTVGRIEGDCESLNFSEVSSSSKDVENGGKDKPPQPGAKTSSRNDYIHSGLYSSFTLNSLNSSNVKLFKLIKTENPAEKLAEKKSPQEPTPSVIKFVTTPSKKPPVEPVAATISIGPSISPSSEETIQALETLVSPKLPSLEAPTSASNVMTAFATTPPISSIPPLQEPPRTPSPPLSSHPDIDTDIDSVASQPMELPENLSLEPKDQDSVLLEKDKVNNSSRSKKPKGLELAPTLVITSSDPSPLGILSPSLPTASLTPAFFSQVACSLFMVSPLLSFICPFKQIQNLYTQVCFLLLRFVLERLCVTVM
# Summary of the method: as §1
# ETV2 = target: T7, ETV2 (Homo sapiens, UniProt O00321 1-342)
# T7 sequence: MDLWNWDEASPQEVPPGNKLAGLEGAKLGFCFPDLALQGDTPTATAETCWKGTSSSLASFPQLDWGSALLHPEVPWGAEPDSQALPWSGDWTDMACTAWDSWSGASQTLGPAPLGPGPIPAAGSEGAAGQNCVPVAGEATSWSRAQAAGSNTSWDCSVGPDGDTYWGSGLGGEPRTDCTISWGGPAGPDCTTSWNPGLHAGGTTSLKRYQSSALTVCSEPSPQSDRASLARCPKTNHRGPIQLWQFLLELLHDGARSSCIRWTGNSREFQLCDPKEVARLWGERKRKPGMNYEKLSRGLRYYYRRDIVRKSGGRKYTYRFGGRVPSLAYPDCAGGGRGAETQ
# Summary of the method: as §1
# ETV1 = ETV1 (Homo sapiens, UniProt P50549 1-477)
# Summary of the method: as §1
# ERF = target: T8, ERF (Homo sapiens, UniProt P50548 1-548)
# T8 sequence: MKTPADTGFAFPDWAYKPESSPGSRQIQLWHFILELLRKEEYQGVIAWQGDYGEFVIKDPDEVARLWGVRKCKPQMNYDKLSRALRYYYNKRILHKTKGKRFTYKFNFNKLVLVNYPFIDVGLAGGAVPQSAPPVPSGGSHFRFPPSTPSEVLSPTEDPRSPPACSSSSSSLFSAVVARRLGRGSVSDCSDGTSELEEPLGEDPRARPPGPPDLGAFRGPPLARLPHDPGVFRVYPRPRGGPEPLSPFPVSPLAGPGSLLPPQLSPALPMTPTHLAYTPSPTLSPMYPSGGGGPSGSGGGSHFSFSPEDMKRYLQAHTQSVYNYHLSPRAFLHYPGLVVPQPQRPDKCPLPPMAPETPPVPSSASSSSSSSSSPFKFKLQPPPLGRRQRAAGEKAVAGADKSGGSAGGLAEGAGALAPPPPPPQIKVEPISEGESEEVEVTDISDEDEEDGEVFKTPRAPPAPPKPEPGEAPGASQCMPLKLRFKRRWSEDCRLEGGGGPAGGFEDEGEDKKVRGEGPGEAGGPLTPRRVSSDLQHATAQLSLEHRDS
# Summary of the method: as §1
# ETV3L = target: T9, ETV3L (Homo sapiens, UniProt Q6ZN32 1-361)
# T9 sequence: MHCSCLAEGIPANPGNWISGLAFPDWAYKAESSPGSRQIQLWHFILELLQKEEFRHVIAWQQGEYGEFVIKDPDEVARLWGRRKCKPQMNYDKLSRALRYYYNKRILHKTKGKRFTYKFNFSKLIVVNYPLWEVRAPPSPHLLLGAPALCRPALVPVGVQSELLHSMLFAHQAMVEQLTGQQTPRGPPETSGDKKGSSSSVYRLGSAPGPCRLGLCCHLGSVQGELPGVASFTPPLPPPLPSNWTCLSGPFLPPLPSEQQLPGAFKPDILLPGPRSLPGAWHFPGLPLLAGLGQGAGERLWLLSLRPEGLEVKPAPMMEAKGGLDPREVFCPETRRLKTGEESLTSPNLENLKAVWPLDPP
# Summary of the method: as §1
# ETS2 = target: T10, ETS2 (Homo sapiens, UniProt P15036 1-469)
# T10 sequence: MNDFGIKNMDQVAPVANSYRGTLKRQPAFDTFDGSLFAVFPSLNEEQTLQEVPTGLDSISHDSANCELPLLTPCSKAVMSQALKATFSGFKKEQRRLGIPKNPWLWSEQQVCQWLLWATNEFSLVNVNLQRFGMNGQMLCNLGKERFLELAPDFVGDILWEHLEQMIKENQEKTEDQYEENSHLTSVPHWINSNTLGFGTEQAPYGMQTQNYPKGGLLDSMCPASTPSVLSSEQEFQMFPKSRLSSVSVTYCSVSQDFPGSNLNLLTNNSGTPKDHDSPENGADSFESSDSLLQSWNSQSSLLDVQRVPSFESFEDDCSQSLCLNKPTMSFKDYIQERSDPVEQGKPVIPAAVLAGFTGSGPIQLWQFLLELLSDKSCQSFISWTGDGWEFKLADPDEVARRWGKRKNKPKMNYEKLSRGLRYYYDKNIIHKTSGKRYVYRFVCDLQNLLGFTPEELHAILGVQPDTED
# Summary of the method: as §1
# SPDEF = target: T11, SPDEF (Homo sapiens, UniProt O95238 1-335)
# T11 sequence: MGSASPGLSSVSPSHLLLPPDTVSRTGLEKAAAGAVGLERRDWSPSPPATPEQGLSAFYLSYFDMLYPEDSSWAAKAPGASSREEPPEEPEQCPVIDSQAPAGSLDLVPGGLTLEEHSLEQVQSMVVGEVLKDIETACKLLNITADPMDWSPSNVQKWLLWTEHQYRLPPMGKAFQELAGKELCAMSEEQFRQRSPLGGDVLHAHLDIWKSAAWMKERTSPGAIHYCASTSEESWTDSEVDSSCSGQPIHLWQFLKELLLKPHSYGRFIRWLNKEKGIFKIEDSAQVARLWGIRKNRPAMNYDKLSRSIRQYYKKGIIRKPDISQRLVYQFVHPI
# Summary of the method: as §1
# ETV7 = target: T12, ETV7 (Homo sapiens, UniProt Q9Y603 1-341)
# T12 sequence: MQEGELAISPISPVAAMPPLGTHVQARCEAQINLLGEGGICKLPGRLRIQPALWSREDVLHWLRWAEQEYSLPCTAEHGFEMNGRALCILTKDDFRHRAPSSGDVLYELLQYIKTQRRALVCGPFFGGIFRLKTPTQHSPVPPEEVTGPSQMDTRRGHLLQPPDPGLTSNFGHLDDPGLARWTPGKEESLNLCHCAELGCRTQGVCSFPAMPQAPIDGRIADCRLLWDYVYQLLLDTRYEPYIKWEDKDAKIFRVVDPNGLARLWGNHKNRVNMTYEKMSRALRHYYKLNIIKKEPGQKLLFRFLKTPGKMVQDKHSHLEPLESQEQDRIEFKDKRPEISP
# Summary of the method: as §1
# ETV3 = target: T13, ETV3 (Homo sapiens, UniProt P41162-2 1-143)
# T13 sequence: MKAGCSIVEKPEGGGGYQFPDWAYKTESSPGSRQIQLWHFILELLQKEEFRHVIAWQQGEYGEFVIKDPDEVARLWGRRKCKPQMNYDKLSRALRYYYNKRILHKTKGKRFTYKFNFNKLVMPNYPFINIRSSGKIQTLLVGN
# Summary of the method: as §1
# ETV6 = ETV6 (Homo sapiens, UniProt P41212 1-452)
# Summary of the method: as §1
# ETV6, sequence (P41212 whole entry): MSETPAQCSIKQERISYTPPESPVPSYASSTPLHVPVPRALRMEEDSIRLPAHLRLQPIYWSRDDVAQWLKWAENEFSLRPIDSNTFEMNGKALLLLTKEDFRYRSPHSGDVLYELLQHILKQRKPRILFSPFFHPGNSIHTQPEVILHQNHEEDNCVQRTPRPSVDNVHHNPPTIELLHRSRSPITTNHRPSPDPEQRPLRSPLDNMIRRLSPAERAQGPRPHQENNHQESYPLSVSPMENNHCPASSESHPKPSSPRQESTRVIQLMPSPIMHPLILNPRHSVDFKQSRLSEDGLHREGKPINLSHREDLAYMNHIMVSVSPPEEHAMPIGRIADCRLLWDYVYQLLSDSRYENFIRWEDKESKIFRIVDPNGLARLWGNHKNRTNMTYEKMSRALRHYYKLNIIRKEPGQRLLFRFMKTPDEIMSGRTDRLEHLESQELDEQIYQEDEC
# SPIB, sequence (Q01892 whole entry): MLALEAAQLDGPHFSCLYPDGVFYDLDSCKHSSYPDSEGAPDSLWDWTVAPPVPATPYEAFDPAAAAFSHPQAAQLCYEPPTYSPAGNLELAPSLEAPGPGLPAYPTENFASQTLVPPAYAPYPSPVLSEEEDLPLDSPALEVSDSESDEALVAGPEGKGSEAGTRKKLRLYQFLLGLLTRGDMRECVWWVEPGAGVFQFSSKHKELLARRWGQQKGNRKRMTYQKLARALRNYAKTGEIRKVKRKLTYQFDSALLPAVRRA
# ELF4, sequence (Q99607 whole entry): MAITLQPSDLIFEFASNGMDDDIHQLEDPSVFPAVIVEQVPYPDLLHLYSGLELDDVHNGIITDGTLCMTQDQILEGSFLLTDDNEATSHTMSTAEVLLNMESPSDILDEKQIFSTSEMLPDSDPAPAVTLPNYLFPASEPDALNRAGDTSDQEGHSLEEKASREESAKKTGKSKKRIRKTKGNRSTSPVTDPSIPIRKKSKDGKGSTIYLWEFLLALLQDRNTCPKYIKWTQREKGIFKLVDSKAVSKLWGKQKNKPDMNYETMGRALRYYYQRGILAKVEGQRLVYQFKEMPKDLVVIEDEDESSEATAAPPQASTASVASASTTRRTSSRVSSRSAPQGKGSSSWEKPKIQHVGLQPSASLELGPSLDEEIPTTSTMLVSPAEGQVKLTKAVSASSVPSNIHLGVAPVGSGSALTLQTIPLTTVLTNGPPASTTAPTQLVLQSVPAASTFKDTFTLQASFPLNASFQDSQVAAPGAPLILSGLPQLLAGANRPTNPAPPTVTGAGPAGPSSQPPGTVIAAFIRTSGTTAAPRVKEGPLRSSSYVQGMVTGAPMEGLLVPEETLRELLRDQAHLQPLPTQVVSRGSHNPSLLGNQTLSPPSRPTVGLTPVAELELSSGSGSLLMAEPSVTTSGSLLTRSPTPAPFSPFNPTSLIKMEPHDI
# ETV1, sequence (P50549 whole entry): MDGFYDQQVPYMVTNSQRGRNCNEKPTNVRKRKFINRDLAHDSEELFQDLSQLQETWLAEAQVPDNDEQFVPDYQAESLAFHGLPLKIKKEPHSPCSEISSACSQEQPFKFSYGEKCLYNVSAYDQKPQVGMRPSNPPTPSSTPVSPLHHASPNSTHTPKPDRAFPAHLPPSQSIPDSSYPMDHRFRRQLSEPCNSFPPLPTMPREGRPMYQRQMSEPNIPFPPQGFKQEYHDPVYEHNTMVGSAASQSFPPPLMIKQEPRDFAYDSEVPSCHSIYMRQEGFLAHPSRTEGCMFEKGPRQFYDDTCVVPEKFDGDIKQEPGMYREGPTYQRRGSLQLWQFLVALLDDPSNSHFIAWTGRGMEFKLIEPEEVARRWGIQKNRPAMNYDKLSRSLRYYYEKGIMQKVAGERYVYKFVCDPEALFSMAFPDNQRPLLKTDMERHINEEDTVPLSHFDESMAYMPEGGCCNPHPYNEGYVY
# ELF1, sequence (P32519 whole entry): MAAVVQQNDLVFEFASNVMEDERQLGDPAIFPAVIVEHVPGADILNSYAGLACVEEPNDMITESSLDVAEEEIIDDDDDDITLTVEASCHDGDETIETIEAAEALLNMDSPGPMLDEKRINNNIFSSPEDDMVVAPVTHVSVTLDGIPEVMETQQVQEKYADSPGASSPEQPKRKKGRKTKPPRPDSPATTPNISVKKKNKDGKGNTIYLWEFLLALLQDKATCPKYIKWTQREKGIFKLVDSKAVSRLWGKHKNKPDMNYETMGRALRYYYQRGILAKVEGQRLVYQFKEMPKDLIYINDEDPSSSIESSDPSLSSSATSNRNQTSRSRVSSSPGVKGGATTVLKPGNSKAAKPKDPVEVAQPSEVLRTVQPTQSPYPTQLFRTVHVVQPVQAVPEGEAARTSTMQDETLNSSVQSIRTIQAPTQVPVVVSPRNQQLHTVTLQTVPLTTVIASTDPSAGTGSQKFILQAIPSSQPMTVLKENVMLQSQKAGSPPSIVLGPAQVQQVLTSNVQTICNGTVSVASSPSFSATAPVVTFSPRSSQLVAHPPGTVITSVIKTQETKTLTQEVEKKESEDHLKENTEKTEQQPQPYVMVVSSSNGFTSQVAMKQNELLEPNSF
# ETV5, sequence (P41161 whole entry): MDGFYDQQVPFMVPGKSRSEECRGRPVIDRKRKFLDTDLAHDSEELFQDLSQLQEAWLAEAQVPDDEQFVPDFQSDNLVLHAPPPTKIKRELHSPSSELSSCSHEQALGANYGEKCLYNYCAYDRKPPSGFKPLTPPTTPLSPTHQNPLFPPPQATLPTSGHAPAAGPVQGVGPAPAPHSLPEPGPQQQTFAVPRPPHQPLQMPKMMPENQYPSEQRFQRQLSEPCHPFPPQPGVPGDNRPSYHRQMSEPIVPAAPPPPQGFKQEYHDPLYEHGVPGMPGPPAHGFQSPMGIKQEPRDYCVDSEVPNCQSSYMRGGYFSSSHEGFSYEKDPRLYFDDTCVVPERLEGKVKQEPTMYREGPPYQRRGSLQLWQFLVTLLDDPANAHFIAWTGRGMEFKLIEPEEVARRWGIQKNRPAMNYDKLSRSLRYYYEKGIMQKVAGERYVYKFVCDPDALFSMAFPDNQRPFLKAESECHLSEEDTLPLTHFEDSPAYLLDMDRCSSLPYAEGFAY
sequence,measurement,setting,value
TGCCCA,binding signal,ELK1,"1.23 fold enrichment (6-mer frequency, TF over GST control)"
same,binding signal,GABPA,"1.19 fold enrichment (6-mer frequency, TF over GST control)"
same,binding signal,ERG,"1.14 fold enrichment (6-mer frequency, TF over GST control)"
same,binding signal,ELF1,"1.16 fold enrichment (6-mer frequency, TF over GST control)"
same,binding signal,EHF,"1.08 fold enrichment (6-mer frequency, TF over GST control)"
same,binding signal,SPIB,"1.12 fold enrichment (6-mer frequency, TF over GST control)"
same,binding signal,FEV,"1.21 fold enrichment (6-mer frequency, TF over GST control)"
same,binding signal,ETV5,"1.2 fold enrichment (6-mer frequency, TF over GST control)"
same,binding signal,ELF4,"1.2 fold enrichment (6-mer frequency, TF over GST control)"
same,binding signal,ELK4,"1.25 fold enrichment (6-mer frequency, TF over GST control)"
same,binding signal,ETV2,"1.1 fold enrichment (6-mer frequency, TF over GST control)"
same,binding signal,ETV1,"1.03 fold enrichment (6-mer frequency, TF over GST control)"
same,binding signal,ERF,"1.12 fold enrichment (6-mer frequency, TF over GST control)"
same,binding signal,ETV3L,"1.12 fold enrichment (6-mer frequency, TF over GST control)"
same,binding signal,ETS2,"1.12 fold enrichment (6-mer frequency, TF over GST control)"
same,binding signal,SPDEF,"1.12 fold enrichment (6-mer frequency, TF over GST control)"
same,binding signal,ETV7,"1.23 fold enrichment (6-mer frequency, TF over GST control)"
same,binding signal,ETV3,"1.15 fold enrichment (6-mer frequency, TF over GST control)"
same,binding signal,ETV6,"1.14 fold enrichment (6-mer frequency, TF over GST control)"
